Experimental findings from PubChem BioAssay AID1259313 (Sanford-Burnham Center for Chemical Genomics, 2017) are described below.

Molecules are shown by their SMILES. The whole screen tested about 340,000 compounds, of which about 8,500 (2.5%) were called active. Only a selection was taken, and actives are over-represented in it overall. Unmarked numbers belong to inactive results.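 How the source made its calls: active means melting temperature shift of at least 10% of the positive control shift, at one fixed dose; inactive means the rest.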

The subject of this test is Glutamate receptor ionotropic, NMDA 3A (GRIN3A) ligand-binding domain. The experiment in a line: binders of NR3A ligand-binding domain, primary screen, biophysical, differential scanning fluorimetry, uHTS (AID 1259313). The conditions noted are these: NR3A LBD differential scanning fluorimetry, at 25 µM, hits give high values, 0% = protein alone, 100% = glycine-bound protein. (DSF heats the sample and reads unfolding from a dye or from intrinsic fluorescence.)
Consider `CC(C)c1cc(NCc2ccccn2)n2c(nc3ccccc32)c1C#N`, for which the Tm shift relative to glycine control is 1.69%.

As to `Cc1cc(NC(=O)CN2C(=O)NC(CCc3ccccc3)C2=O)no1` (configuration not stated), the Tm shift relative to glycine control is 0%.

In the case of `COc1ccc(/C=C2/C(=O)N(c3ccccc3)N=C2C)c(OC)c1`, the Tm shift relative to glycine control was -4.6%.

As for `Cc1cc(NC(=O)C(C)SCC(=O)Nc2cccc(S(=O)(=O)N3CCCCCC3)c2)no1` (configuration not stated), the Tm shift relative to glycine control is -1.57%.

`COc1cc2ccccc2cc1C(=O)Nc1ccncc1`: the Tm shift relative to glycine control is -12.5%.

Take `Cc1cc2c(=O)n(C)c(SCC(=O)c3cc4ccccc4o3)nc2s1`: the Tm shift relative to glycine control is -0.65%.

On to `COc1ccc2[nH]c3c(c2c1)CCN1C(=O)C(CC(=O)NCCCN(C)C)C[C@H](C(=O)N2CCOCC2)[C@@]31CCC1CCCC1` (some centres not stated), for which the Tm shift relative to glycine control is 0.34%.

On to `O=C(O)Cc1ccc(NC(=O)Nc2cccc3ccccc23)cc1`, for which the Tm shift relative to glycine control was -1.31%.

Turning to `O=C(C1CC1)N1CCN=C1SCc1ccc(Cl)cc1`, the Tm shift relative to glycine control is 11.7% (active).

For `CN(C(=O)c1cccc(NC(=O)Cc2ccc(NC(=O)C3CCCN(C(=O)C4CC4)C3)cc2)c1)C1CC1` (configuration not stated), the Tm shift relative to glycine control was 1.17%.

Consider `O=C(O)c1ccccc1/C=N/Nc1ccc(S(=O)(=O)Nc2ccc(Cl)cc2)cc1[N+](=O)[O-]`, for which the Tm shift relative to glycine control is 9.21%.

For `COc1ccc(C)cc1Nc1n[n+](-c2ccccc2)c(-c2cccc(Cl)c2Cl)s1`, the Tm shift relative to glycine control was 4.85%.

`C/C(=N/NC(=O)CCc1ccccc1)c1ccco1`: the Tm shift relative to glycine control was 13.4% (active).

On to `COC1=CC(=O)OC(c2ccc(OC)cc2)C1` (configuration not stated), for which the Tm shift relative to glycine control is 3.44%.

With `COc1ccc(CN2CC(C(=O)NC3CCCCC3)CC2=O)cc1` (configuration not stated), the Tm shift relative to glycine control was 2.45%.

In the case of `Cc1ccc(C)c(NC(=O)c2cc(-c3cc(C)cc(C)c3O)n[nH]2)c1`, the Tm shift relative to glycine control is 0.62%.

On to `CCCN(CCC)S(=O)(=O)c1cc2c(cc1Br)CCN2C(=O)CC`, for which the Tm shift relative to glycine control is -0.99%.

On to `COc1cc(C(=O)NCCOC(=O)c2cccc(N(C)C)c2)cc(OC)c1OC`, for which the Tm shift relative to glycine control is 0.47%.

Turning to `Cc1ccc(NC(=O)Cn2cnc3c(OCc4ccccc4)ncnc32)cc1C`, the Tm shift relative to glycine control is -1.41%.

In the case of `Cc1ccc(NC(=O)CSc2nc(CSc3ccc(C)cc3)cc(=O)[nH]2)cc1`, the Tm shift relative to glycine control was -30.2%.

`O=C(NCCNc1ccc([N+](=O)[O-])cc1Cl)c1ccccc1F`: the Tm shift relative to glycine control was -1.3%.

As to `O=C(CN1CCc2ccccc21)NC(c1ccccc1)c1ccccc1`, the Tm shift relative to glycine control was -10.2%.

As for `COc1ccccc1C(=O)OCC(=O)NCCNC(=O)COC(=O)c1ccccc1OC`, the Tm shift relative to glycine control was -2.11%.

Consider `COc1ccc(NC(=O)C2CCN(S(=O)(=O)c3ccc4[nH]c(=O)oc4c3)CC2)c(OC)c1`, for which the Tm shift relative to glycine control is -2.13%.

For `CC1=C(C(=O)OC(C)(C)C)C(c2ccc(Br)cc2)NC(=O)N1CCCC(=O)O` (configuration not stated), the Tm shift relative to glycine control is 0.08%.

Turning to `Cc1ccc(S(=O)(=O)N2CCCCC2)cc1NC(=O)c1cccnc1`, the Tm shift relative to glycine control is -0.36%.

Regarding `O=C(COC(=O)/C=C/c1cccc(Cl)c1)NCCc1ccccc1`, the Tm shift relative to glycine control is 0.53%.

For the molecule `COc1cc2[nH]c(=S)n(CCN3CCCCC3C)c(=O)c2cc1OC` (configuration not stated), the Tm shift relative to glycine control was -1.68%.

Regarding `COCCNC(=O)c1onc(CSc2cccc(C)c2)c1C(=O)O`, the Tm shift relative to glycine control is 18.5% (active).

Consider `CN(CC(=O)Nc1ccc(OC(F)F)cc1)S(=O)(=O)/C=C/c1ccccc1`, for which the Tm shift relative to glycine control was -9.87%.

With `O=C(NCc1ccccc1)C(c1ccccc1)N(C(=O)c1csnn1)c1ccc(F)cc1` (configuration not stated), the Tm shift relative to glycine control is -0.6%.

With `O=C(Nc1ccc(NC(=O)c2ccco2)c(Cl)c1)c1cccc([N+](=O)[O-])c1`, the Tm shift relative to glycine control was 24.7% (active).

For the molecule `CC(C)(C)c1ccc(/C=C/C(=O)NCCCn2ccnc2)cc1`, the Tm shift relative to glycine control was -0.74%.

With `Cc1cccc(Nc2nc3c(S(=O)(=O)c4ccccc4)nnn3c3ccccc23)c1C`, the Tm shift relative to glycine control was 1.31%.

`CCc1ccccc1NC(=O)CSc1nnc([C@@H](NC(=O)OC(C)(C)C)C(C)CC)o1` (some centres not stated): the Tm shift relative to glycine control is -1.3%.

Take `Oc1[nH]c2ccc(Br)cc2c1N=Nc1nn[nH]n1`: the Tm shift relative to glycine control was 4.42%.

With `COC(CNC(=O)Cn1ncc2ccsc2c1=O)OC`, the Tm shift relative to glycine control was -0.44%.

As for `COc1ccc(NC(=O)C(=O)NCC(=O)Nc2cccc(C(F)(F)F)c2)cc1`, the Tm shift relative to glycine control is 7.67%.

As for `Cc1c(Cl)c([N+](=O)[O-])nn1CC(=O)NCCCN1CCOCC1`, the Tm shift relative to glycine control was -0.8%.

As to `CC(=O)N1CCN(C(=O)c2cc(-c3ccc(C)o3)nc3ccccc23)CC1`, the Tm shift relative to glycine control is 40% (active).

With `Cc1c(C(=O)Nc2cccc(S(=O)(=O)N3CCOCC3)c2)oc2ccccc12`, the Tm shift relative to glycine control is -5.92%.

For `C=CCn1cnc2scc(-c3ccccc3)c2c1=O`, the Tm shift relative to glycine control is 5.11%.

On to `O=C1c2ccccc2C(=O)N1CCC#Cc1ccc2cc(C3(O)CCCCC3)oc(=O)c2c1`, for which the Tm shift relative to glycine control is 35.3% (active).

For `COc1ccc(S(=O)(=O)NNC(=O)Nc2ccc(C)cc2)c(OC)c1`, the Tm shift relative to glycine control was -2.73%.

`Cc1ccc(Nc2nnc(SCC(=O)c3cc4ccccc4o3)s2)cc1C`: the Tm shift relative to glycine control is 11.5% (active).

Regarding `N#CCc1c[nH]c2ccc([N+](=O)[O-])cc12`, the Tm shift relative to glycine control was 14% (active).

Turning to `Cc1cc(Cl)c2oc(C(=O)NC(C)c3ccncn3)c(C)c2c1` (configuration not stated), the Tm shift relative to glycine control was -2.04%.

As for `O=C(N/N=C/c1ccccn1)c1cccc(NC(=O)c2ccc(Cl)cc2)c1`, the Tm shift relative to glycine control was 21.2% (active).

Take `C/C(CC(=O)NC(C)c1ccccc1)=N\NC(N)=S` (configuration not stated): the Tm shift relative to glycine control is -2.12%.

On to `CC(C)=CCc1c(O)c(CC=C(C)C)c2occ(-c3ccc(O)cc3)c(=O)c2c1O`, for which the Tm shift relative to glycine control is 31.4% (active).

As to `COc1ccc(CCNC2=C(Cl)C(=O)N(Cc3ccccc3)C2=O)cc1OC`, the Tm shift relative to glycine control was 2.81%.

As to `Cc1ccccc1Nc1scc(-c2ccc(Br)cc2)[n+]1-c1ccccc1C`, the Tm shift relative to glycine control was 0.51%.

For `Cc1csc(=O)n1CCC(=O)OCC(=O)NNC(=O)c1ccc(Br)cc1`, the Tm shift relative to glycine control is -0.85%.

With `COc1ccc(/C=C/c2nnc(NC(=O)C(C)C)s2)cc1`, the Tm shift relative to glycine control was 6.05%.

For the molecule `C#CCOCCOCCOCCNc1nc(N2CCN(C(=O)Cn3cc(CCO)nn3)CC2)nc(N2CCN(C(=O)Cn3cc(CCCN=C(N)N)nn3)CC2)n1`, the Tm shift relative to glycine control is 0%.

For the molecule `Cc1csc(NC(=S)Nc2cccc(Cl)c2)n1`, the Tm shift relative to glycine control was 16.9% (active).

Consider `O=C(Cc1coc2ccc3ccccc3c12)NCc1cccs1`, for which the Tm shift relative to glycine control is -3.17%.

For the molecule `CCS(=O)(=O)c1ccc(O)c(NC(=O)COc2ccc(Cl)cc2)c1`, the Tm shift relative to glycine control was 1.4%.

As for `S=C(Nc1ccc(Br)cc1)NC1CCN(Cc2ccccc2)CC1`, the Tm shift relative to glycine control was -2.33%.

Turning to `O=C(N/N=C/c1ccc([N+](=O)[O-])cc1)c1c[nH]c2ccccc12`, the Tm shift relative to glycine control is 26.3% (active).

`Cc1ccccc1N(C(=O)Cc1cccs1)C(C(=O)NC1CCCCC1)c1cn(C)nc1C` (configuration not stated): the Tm shift relative to glycine control is -0.71%.

`Cc1cc(C)cc(NC(=O)C(OC(=O)c2ccc(O)cc2)c2ccccc2)c1` (configuration not stated): the Tm shift relative to glycine control was 10.5% (active).
